These results are taken from ChEMBL document CHEMBL3988442, “University of Dundee, Small-Polar-MMV Screening Library” (2021).

Design in all cases: scale not given: direction of the effect not stated beside the values
The target of assay [1] is Protein translocase subunit SecA (Escherichia coli (strain K12)) (UniProt P10408). In words: Assay to Identify E. coli SecA ATPase Inhibitors. The note with it: 30 µM. The assay is classed as functional.
Assay [2] has as its target T1, Ubiquitin-activating enzyme e1, putative (Leishmania donovani (strain BPK282A1)) (UniProt E9BSI1).
T1 sequence (whole entry): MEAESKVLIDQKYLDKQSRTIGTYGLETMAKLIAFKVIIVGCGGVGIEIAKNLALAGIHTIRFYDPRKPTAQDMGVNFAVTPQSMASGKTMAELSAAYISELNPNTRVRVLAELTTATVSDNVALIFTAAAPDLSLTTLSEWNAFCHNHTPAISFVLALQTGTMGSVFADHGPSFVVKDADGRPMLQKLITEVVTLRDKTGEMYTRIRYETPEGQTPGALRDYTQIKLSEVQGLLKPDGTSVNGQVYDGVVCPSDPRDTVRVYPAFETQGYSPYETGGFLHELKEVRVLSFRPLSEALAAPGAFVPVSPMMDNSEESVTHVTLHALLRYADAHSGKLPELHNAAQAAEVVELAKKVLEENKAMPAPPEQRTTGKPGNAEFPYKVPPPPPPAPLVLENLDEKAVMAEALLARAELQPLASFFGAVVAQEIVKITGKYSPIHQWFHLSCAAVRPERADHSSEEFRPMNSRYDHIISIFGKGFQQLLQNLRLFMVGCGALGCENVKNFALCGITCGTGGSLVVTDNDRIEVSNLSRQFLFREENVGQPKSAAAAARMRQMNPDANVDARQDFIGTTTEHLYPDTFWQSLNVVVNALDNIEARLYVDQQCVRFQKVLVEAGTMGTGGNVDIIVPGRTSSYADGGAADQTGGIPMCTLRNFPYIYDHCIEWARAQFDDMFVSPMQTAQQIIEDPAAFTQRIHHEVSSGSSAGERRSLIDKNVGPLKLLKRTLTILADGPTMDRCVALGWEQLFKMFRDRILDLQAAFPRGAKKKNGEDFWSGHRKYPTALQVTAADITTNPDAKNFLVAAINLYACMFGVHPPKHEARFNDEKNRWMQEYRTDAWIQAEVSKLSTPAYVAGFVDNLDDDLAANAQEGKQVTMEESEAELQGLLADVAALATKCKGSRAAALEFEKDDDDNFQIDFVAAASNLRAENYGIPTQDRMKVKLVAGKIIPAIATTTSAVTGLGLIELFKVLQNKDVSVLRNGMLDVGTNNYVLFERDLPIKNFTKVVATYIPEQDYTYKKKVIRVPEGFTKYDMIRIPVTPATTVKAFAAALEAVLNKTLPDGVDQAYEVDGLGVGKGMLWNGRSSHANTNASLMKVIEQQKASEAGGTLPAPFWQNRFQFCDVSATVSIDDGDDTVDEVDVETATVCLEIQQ
Kind of assay: Leishmania donovani Ubiquitin Activating Enzyme (LdE1). The assay is classed as functional. The note with it: 30 µM.

Assay [3] addresses AMP-activated protein kinase, AMPK (Homo sapiens) (UniProt P54646+O43741+P54619+Q9UGJ0+Q9Y478+Q13131+Q9UGI9). Kind of assay: AMP-dependent Kinase enzyme assay. An in vitro enzyme assay that detects ADP turnover that is directly proportional to AMPK activity. This uses naive AMPK that is activated during the assay with MK-8722. The assay is classed as functional. The note with it: 30 µM.

The target of assay [4] is Sialic acid-binding Ig-like lectin 9 (Homo sapiens) (UniProt Q9Y336). Kind of assay: Hs-Siglec9 ALPHAscreen SOP 20170721. The note with it: 10 µM. A general note: Bead proximity is the source of the signal in Alpha formats.
Sialic acid-binding Ig-like lectin 9 (Homo sapiens), sequence (Q9Y336 whole entry): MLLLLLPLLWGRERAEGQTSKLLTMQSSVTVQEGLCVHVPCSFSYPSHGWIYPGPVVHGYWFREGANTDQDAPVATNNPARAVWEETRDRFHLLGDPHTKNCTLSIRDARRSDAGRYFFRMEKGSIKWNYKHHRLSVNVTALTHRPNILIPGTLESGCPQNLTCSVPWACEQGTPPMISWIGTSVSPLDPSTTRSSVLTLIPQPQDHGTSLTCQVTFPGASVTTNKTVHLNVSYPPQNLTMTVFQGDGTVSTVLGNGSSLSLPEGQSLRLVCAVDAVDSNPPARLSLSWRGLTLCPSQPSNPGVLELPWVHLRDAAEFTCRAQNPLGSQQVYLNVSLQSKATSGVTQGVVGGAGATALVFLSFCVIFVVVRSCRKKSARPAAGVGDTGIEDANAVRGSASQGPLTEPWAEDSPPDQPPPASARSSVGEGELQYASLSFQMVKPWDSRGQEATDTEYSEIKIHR
The test system of another assay is Trypanosoma cruzi. Kind of assay: Trypanosoma cruzi phosphomannomutase and mannose-1-phosphate guanylyltransferase assay. The assay is classed as functional. The note with it: 10 µM.
The target of assay [5] is T2, Arginase-2, mitochondrial (Homo sapiens) (UniProt P78540).
T2 sequence (whole entry): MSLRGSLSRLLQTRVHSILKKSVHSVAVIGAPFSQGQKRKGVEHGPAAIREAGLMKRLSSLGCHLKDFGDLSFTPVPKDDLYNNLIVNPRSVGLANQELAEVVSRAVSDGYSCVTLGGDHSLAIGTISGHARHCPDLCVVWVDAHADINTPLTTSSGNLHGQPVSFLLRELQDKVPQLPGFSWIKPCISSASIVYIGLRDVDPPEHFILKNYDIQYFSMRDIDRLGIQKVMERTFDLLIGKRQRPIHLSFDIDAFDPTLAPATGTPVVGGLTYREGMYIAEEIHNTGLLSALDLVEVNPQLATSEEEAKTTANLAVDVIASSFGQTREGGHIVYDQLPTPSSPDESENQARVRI
In words: in vitro enzyme assay to detect the production of urea directly proportional to the activity of Arginase II. Also: in the data most compounds retested in dose-response had high values. Type of assay: functional. The note with it: 33.3 µM.

Assay [6] has as its target T3, Proteasome subunit beta (Trypanosoma cruzi) (UniProt O96673).
T3 sequence (whole entry): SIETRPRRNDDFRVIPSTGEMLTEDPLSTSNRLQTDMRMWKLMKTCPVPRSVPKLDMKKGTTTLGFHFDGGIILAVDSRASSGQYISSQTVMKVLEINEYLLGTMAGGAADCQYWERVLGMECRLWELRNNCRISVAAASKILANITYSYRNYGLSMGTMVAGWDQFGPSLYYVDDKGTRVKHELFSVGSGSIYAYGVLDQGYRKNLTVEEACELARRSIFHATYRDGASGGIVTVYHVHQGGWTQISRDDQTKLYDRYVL
In words: Trypanosoma cruzi proteasome chymotrypsin-like activity (TcProtChymo) assay. Also: in the data most compounds retested in dose-response had high values. The assay is classed as functional. The note with it: 9.37 µM.

The species entered for the next assay is Homo sapiens. In words: To identify inhibition of the IFN signalling (Jak-Stat) pathway via expression of an eGFP reporter gene under the control of an IFN-stimulated response element (ISRE) containing MxA promoter. The assay is classed as functional. The note with it: 30 µM.
For assay [7], the target named is T4, Tyrosyl-tRNA synthetase, putative (Trypanosoma cruzi (strain CL Brener)) (UniProt Q4DSP6).
T4 sequence (whole entry): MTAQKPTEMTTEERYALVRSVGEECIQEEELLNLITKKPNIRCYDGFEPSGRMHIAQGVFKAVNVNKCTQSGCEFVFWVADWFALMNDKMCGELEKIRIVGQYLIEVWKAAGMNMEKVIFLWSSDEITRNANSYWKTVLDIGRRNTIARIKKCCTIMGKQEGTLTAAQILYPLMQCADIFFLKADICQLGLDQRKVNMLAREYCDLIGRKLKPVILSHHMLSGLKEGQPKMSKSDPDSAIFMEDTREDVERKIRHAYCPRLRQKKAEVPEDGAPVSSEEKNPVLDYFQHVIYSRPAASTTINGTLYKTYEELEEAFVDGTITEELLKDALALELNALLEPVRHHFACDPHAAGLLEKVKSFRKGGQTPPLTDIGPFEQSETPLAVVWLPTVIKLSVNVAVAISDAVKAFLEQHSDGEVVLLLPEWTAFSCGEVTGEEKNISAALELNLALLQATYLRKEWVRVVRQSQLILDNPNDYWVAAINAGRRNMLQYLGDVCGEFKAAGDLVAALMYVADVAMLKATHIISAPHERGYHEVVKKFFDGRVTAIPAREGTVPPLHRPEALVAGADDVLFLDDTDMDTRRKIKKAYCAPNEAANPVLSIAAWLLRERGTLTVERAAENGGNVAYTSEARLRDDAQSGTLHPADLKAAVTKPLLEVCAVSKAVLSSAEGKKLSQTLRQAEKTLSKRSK
In words: Trypanosoma cruzi tyrosyl tRNA synthetase (TcYRS) _High Tyrosine SOP. Also: in the data most compounds retested in dose-response had high values. Type of assay: functional. The note with it: 30 µM.

In assay [8] the target is T4, Tyrosyl-tRNA synthetase, putative (Trypanosoma cruzi (strain CL Brener)). Kind of assay: Trypanosoma cruzi tyrosyl tRNA synthetase (TcYRS) SOP. The assay is classed as functional. The note with it: 30 µM.
For assay [9], the target named is Chromo domain-containing protein 1 (Saccharomyces cerevisiae (strain ATCC 204508 / S288c) (Baker's yeast)) (UniProt P32657). In words: ScCHD-1 Enzyme Inhibition Assay. Also: in the data most compounds retested in dose-response had high values. The note with it: 30 µM. Type of assay: functional.
Chromo domain-containing protein 1 (Saccharomyces cerevisiae (strain ATCC 204508 / S288c) (Baker's yeast)), sequence (P32657 whole entry, the tested form may be a part): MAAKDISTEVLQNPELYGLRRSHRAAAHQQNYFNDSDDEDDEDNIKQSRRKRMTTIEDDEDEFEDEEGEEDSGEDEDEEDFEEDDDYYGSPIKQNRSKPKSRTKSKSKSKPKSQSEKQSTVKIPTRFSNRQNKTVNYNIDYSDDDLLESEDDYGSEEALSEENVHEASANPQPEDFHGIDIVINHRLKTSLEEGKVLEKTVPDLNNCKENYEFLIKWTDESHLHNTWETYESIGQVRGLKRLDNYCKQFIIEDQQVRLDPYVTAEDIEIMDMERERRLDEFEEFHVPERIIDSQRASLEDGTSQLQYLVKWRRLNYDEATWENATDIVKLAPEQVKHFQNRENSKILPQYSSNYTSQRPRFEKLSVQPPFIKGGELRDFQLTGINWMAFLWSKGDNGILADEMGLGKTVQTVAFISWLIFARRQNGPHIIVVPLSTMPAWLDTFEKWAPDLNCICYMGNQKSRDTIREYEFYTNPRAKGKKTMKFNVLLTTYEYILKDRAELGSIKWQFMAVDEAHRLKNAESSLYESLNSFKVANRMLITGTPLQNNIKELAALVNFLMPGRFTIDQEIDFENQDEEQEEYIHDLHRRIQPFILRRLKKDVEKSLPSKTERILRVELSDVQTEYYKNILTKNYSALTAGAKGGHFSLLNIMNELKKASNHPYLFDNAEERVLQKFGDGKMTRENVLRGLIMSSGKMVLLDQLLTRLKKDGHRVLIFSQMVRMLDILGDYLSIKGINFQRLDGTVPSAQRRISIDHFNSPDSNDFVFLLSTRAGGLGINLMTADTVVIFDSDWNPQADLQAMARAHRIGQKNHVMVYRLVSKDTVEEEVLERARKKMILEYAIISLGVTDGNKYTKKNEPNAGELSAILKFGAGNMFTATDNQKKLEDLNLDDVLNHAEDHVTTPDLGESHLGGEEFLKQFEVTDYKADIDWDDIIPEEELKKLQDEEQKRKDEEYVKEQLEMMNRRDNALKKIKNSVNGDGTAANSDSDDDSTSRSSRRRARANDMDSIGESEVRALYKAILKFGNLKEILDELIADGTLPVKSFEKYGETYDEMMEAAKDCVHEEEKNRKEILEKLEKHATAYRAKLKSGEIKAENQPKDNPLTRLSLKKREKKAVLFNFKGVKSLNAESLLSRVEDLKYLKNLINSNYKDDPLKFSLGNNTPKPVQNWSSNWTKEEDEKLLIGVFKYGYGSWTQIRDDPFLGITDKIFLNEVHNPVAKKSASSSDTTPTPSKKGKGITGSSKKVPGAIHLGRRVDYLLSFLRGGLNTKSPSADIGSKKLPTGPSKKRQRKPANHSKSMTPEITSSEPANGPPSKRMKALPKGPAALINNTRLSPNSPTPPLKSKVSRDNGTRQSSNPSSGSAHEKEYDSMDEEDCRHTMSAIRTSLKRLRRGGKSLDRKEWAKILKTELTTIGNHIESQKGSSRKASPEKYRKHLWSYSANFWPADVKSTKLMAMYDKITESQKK

Structures are written as SMILES. For some of these results: Potency and affinity values are given separately.

Protein translocase subunit SecA (Escherichia coli (strain K12)), sequence (P10408 whole entry): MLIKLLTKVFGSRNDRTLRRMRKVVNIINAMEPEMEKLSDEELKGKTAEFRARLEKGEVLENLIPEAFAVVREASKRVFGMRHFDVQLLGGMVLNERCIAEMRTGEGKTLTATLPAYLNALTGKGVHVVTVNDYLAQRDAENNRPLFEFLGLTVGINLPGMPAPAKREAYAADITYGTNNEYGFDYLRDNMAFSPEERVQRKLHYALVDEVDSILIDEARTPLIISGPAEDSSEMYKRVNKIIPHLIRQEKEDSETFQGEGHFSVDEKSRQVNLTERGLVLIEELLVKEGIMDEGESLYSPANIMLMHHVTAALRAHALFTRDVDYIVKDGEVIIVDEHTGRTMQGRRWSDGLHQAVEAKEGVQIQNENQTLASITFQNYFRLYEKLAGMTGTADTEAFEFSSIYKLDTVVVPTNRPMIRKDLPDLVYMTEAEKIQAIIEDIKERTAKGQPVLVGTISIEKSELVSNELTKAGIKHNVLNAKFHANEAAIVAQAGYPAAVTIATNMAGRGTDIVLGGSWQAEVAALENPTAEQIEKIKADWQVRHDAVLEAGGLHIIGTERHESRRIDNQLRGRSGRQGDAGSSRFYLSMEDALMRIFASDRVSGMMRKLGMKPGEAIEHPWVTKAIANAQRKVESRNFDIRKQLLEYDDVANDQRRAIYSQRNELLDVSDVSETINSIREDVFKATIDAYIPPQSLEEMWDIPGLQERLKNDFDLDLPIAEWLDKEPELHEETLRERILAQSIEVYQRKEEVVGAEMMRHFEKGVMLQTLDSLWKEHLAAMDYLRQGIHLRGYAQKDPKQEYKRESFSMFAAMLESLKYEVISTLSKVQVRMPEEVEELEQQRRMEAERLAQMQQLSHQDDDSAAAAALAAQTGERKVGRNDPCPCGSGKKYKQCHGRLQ

As to `CCNC(c1cccnc1)c1ccc(F)c(F)c1` (stereo unspecified), the Percent Effect in assay [1] is -1.6%; in assay [2], -1.27%; in assay [3], 6.62%; in [4] it was 2.25%; with Trypanosoma cruzi, -0.923%; in assay [5], 4.09%. The Percent Effect in [6] is 5.66%; in the assay filed under Homo sapiens, 5.14%; in [7], 1.04%; in assay [8], -5.06%; in [9] it was -14.2%.

Take `COCCCN1CCC(NC(=O)C(C)C)CC1`: the Percent Effect in assay [1] is -6.61%; in [2], -2.74%; in [3], -0.488%; in [4], -2.06%; in the assay with Trypanosoma cruzi, -5.16%; in assay [5], -2%. Moreover, the Percent Effect in assay [6] was 6.76%; in the assay filed under Homo sapiens, 24.5%; in assay [7], 0%; in assay [8] it was -1.24%; in assay [9] it was -2.64%.

With `CC(C)Oc1ncccc1CNC(=O)c1cc[nH]n1`, the Percent Effect in assay [1] is -3.9%; in [2] it was 8.11%; in assay [3], 0.642%; in assay [4], 2.46%; in the assay with Trypanosoma cruzi it was -3.3%; in assay [5], -0.802%. Also, the Percent Effect in [6] was -0.18%; in the assay filed under Homo sapiens, 3.02%; in assay [7], 2.46%; in assay [8] it was 6.17%; in [9] it was -2.93%.

Consider `O=C([C@@H]1C[C@H]2[C@H](CCN2Cc2nccs2)O1)N1CCOCC1`, for which the Percent Effect in [1] was -0.787%; in assay [2], 8.11%; in assay [3], 1.14%; in assay [4], -3.79%; in the assay with Trypanosoma cruzi it was -2.15%; in [5] it was 0.833%. Moreover, the Percent Effect worked out at 19% in [6]; 11.3% in the assay filed under Homo sapiens; 10.9% in assay [7]; 13.4% in [8]; 8.93% in assay [9].

With `Cc1ccc(OCC(=O)NCc2ccccc2F)nc1`, the Percent Effect is -2.7% in [1]; 19.2% in assay [2]; -0.689% in assay [3]; 12.5% in assay [4]; 4.56% in the assay on Trypanosoma cruzi; -2.4% in [5]. Further, the Percent Effect is 8.13% in assay [6]; 13.8% in the assay filed under Homo sapiens; 7.29% in assay [7]; 13.6% in assay [8]; -4.08% in assay [9].

For the compound `CN(C)C(=O)c1ccc2c(c1)N(C)C(CC(=O)NCc1ccno1)CO2` (stereo unspecified), the Percent Effect in [1] is -0.872%; in assay [2] it was 6.94%; in [3] it was -9.68%; in assay [4], 0.254%; with Trypanosoma cruzi, 1.85%; in [5] it was 15%. Moreover, the Percent Effect in [6] is 20.7%; in the assay filed under Homo sapiens it was 18.1%; in [7], 7.37%; in assay [8], 10.3%; in assay [9], -2.72%.

As to `CCN1CCCn2c(nc(CNC(=O)c3ccsc3)cc2=O)C1`, the Percent Effect in assay [1] is -4.67%; in assay [2], 13.5%; in [3] it was 7.54%; in [4], 3.9%; with Trypanosoma cruzi, -0.0978%; in assay [5] it was 9.24%. Also, the Percent Effect in assay [6] is 13.1%; in the assay filed under Homo sapiens, -1.85%; in assay [7], 3.24%; in assay [8], 17.9%; in [9], -0.449%.

`CCCNC(=O)CN1CCN(Cc2csc(C(C)(C)C)n2)CC1`: the Percent Effect was -7.74% in assay [1]; 2.53% in [2]; -2.27% in assay [3]; 0.111% in assay [4]; -4.63% in the assay with Trypanosoma cruzi; -1.14% in assay [5]. Besides, the Percent Effect in assay [6] was -7.62%; in the assay filed under Homo sapiens it was 20.3%; in assay [7] it was 2.46%; in [8], -3.8%; in assay [9] it was -1.83%.

Take `O=C(CCCOc1ccc(F)cc1F)N1CCCC1Cn1cccn1` (stereo unspecified): the Percent Effect in assay [1] is -7.68%; in [2], 15.8%; in assay [3] it was -5.85%; in assay [4] it was 17.7%; in the assay on Trypanosoma cruzi, 4.01%; in assay [5], 1.8%. Also, the Percent Effect in [6] is 8.38%; in the assay filed under Homo sapiens, 9.96%; in assay [7], 5.42%; in assay [8], 16.1%; in [9], -6.65%.

As for `COc1ccc(S(=O)(=O)N2CCCC3(CCCN3S(C)(=O)=O)C2)cc1` (stereo unspecified), the Percent Effect was -2.95% in assay [1]; 10.8% in [2]; -2.61% in assay [3]; -2.37% in assay [4]; -8.31% in the assay with Trypanosoma cruzi; -2.73% in assay [5]. The Percent Effect in [6] is 12.3%; in the assay filed under Homo sapiens it was 7.81%; in assay [7], 0%; in assay [8], 8.64%; in assay [9] it was -3.67%.

In the case of `Cn1cc(-c2cnc(N3CCOCC3)nc2)cc1C(=O)N1CCOCC1`, the Percent Effect in assay [1] was -2.41%; in [2] it was 13.3%; in [3], 7.42%; in assay [4], 1.64%; in the assay on Trypanosoma cruzi, -0.984%; in [5] it was 2.56%. In addition, the Percent Effect in assay [6] is 1.32%; in the assay listed under Homo sapiens, 23.2%; in assay [7] it was 6.38%; in assay [8], 14.1%; in assay [9] it was -9.55%.
